Assays:
U-2932 [1] = experiment: growth inhibition by drug alone (1 - RLU/untreated control) (fraction); higher = stronger inhibition; details: 177Lu-lilotomab satetraxetan 0 ug/ml
Outline: (§1)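 With or without 18 h pretreatment by a radiolabelled anti-CD37 antibody conjugate (~600 MBq/mg; 0.5 µg/ml RIVA, 1 µg/ml U-2932), RIVA and U-2932 cells were washed and plated at 3,000 cells/well. Pre-printed compound doses were 10/100 nM for RIVA and 10/1,000 nM for U-2932. Growth inhibition uses RealTime-Glo RLU relative to the untreated no-drug wells. The calculation is 1 − RLU/mean of 48 such wells per plate, with reads daily from day 3 after 1 h at 37°C.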

RIVA [2] = experiment: as above; details: 177Lu-lilotomab satetraxetan 0 ug/ml
Outline: as §1

U-2932 [3] = experiment: growth inhibition by drug plus 177Lu-lilotomab satetraxetan (1 - RLU/untreated control) (fraction); higher = stronger inhibition; details: 177Lu-lilotomab satetraxetan 1 ug/ml
Outline: as §1

RIVA [4] = experiment: as above; details: 177Lu-lilotomab satetraxetan 0.5 ug/ml
Outline: as §1

Compound	growth inhibition by drug alone (U-2932 [1]; 10 nM, time (day): 3)	growth inhibition by drug alone (U-2932 [1]; 10 nM, time (day): 4)	growth inhibition by drug alone (U-2932 [1]; 10 nM, time (day): 5)	growth inhibition by drug alone (U-2932 [1]; 10 nM, time (day): 6)	growth inhibition by drug alone (U-2932 [1]; 1000 nM, time (day): 3)	growth inhibition by drug alone (U-2932 [1]; 1000 nM, time (day): 4)	growth inhibition by drug alone (U-2932 [1]; 1000 nM, time (day): 5)	growth inhibition by drug alone (U-2932 [1]; 1000 nM, time (day): 6)	growth inhibition by drug alone (RIVA [2]; 10 nM, time (day): 3)	growth inhibition by drug alone (RIVA [2]; 10 nM, time (day): 4)	growth inhibition by drug alone (RIVA [2]; 10 nM, time (day): 5)	growth inhibition by drug alone (RIVA [2]; 10 nM, time (day): 6)	growth inhibition by drug alone (RIVA [2]; 100 nM, time (day): 3)	growth inhibition by drug alone (RIVA [2]; 100 nM, time (day): 4)	growth inhibition by drug alone (RIVA [2]; 100 nM, time (day): 5)	growth inhibition by drug alone (RIVA [2]; 100 nM, time (day): 6)	growth inhibition by drug plus 177Lu-lilotomab satetraxetan (U-2932 [3]; 10 nM, time (day): 3)	growth inhibition by drug plus 177Lu-lilotomab satetraxetan (U-2932 [3]; 10 nM, time (day): 4)	growth inhibition by drug plus 177Lu-lilotomab satetraxetan (U-2932 [3]; 10 nM, time (day): 5)	growth inhibition by drug plus 177Lu-lilotomab satetraxetan (U-2932 [3]; 10 nM, time (day): 6)	growth inhibition by drug plus 177Lu-lilotomab satetraxetan (U-2932 [3]; 1000 nM, time (day): 3)	growth inhibition by drug plus 177Lu-lilotomab satetraxetan (U-2932 [3]; 1000 nM, time (day): 4)	growth inhibition by drug plus 177Lu-lilotomab satetraxetan (U-2932 [3]; 1000 nM, time (day): 5)	growth inhibition by drug plus 177Lu-lilotomab satetraxetan (U-2932 [3]; 1000 nM, time (day): 6)	growth inhibition by drug plus 177Lu-lilotomab satetraxetan (RIVA [4]; 10 nM, time (day): 3)	growth inhibition by drug plus 177Lu-lilotomab satetraxetan (RIVA [4]; 10 nM, time (day): 4)	growth inhibition by drug plus 177Lu-lilotomab satetraxetan (RIVA [4]; 10 nM, time (day): 5)	growth inhibition by drug plus 177Lu-lilotomab satetraxetan (RIVA [4]; 10 nM, time (day): 6)	growth inhibition by drug plus 177Lu-lilotomab satetraxetan (RIVA [4]; 100 nM, time (day): 3)	growth inhibition by drug plus 177Lu-lilotomab satetraxetan (RIVA [4]; 100 nM, time (day): 4)	growth inhibition by drug plus 177Lu-lilotomab satetraxetan (RIVA [4]; 100 nM, time (day): 5)	growth inhibition by drug plus 177Lu-lilotomab satetraxetan (RIVA [4]; 100 nM, time (day): 6)
CO[C@H]1C[C@@H]2CC[C@@H](C)[C@@](O)(O2)C(=O)C(=O)N2CCCC[C@H]2C(=O)O[C@H]([C@H](C)C[C@@H]2CC[C@@H](O)[C@H](OC)C2)CC(=O)[C@H](C)/C=C(\C)[C@@H](O)[C@@H](OC)C(=O)[C@H](C)C[C@H](C)/C=C/C=C/C=C/1C [Rapamycin (Sirolimus)]	0.724	0.686	0.609	0.544	0.737	0.722	0.658	0.599	0.777	0.792	0.785	0.748	0.8	0.833	0.827	0.803	0.692	0.666	0.631	0.623	0.703	0.69	0.662	0.657	0.839	0.875	0.88	0.873	0.829	0.867	0.88	0.878
CCC(=O)N1CCN(c2ccc(-n3c(=O)ccc4cnc5ccc(-c6cnc7ccccc7c6)cc5c43)cc2C(F)(F)F)CC1 [Torin 1]	0.203	0.128	0.0048	-0.022	0.9	0.883	0.866	0.87	0.0288	0.0386	-0.0391	-0.398	0.409	0.37	0.289	0.104	0.168	0.161	0.208	0.242	0.904	0.878	0.875	0.879	0.556	0.599	0.631	0.621	0.595	0.604	0.565	0.531
CN(CCOc1ccc(CC2SC(=O)NC2=O)cc1)c1ccccn1 (stereo not drawn) [Rosiglitazone (Avandia)]	0.068	0.0368	-0.0298	-0.117	-0.0124	0.0197	-0.0667	-0.236	-0.0381	-0.0305	-0.0979	-0.42	-0.131	-0.086	-0.0959	-0.219	-0.0122	0.00577	0.0405	0.0655	-0.0752	0.0366	0.0101	0.078	0.409	0.548	0.564	0.587	0.382	0.504	0.532	0.523
O=C1C(Cl)=C(NCCN2CCOCC2)C(=O)c2ncccc21	0.114	0.106	0.0132	0.0178	0.227	0.184	0.124	0.0852	0.0132	0.0904	-0.00365	-0.238	0.102	0.139	0.12	0.0933	0.114	0.165	0.247	0.272	0.201	0.211	0.241	0.349	0.584	0.632	0.638	0.641	0.591	0.62	0.626	0.631
O=C(O[C@@H]1Cc2c(O)cc(O)cc2O[C@@H]1c1cc(O)c(O)c(O)c1)c1cc(O)c(O)c(O)c1 [(-)-Epigallocatechin gallate]	0.0464	-0.0176	-0.149	-0.234	-0.0141	-0.0657	-0.154	-0.12	-0.0443	-0.156	-0.418	-0.714	-0.587	-0.43	-0.44	-0.545	-0.0356	0.00037	-0.03	-0.022	0.0188	0.036	0.0512	0.127	0.452	0.532	0.55	0.559	0.363	0.454	0.47	0.474
C[C@]12CCC(=O)C=C1CC[C@@H]1[C@@H]2[C@@H](O)C[C@@]2(C)[C@H]1CC[C@]2(O)C(=O)CO [Hydrocortisone (Cortisol)]	0.112	0.0854	0.0156	-0.0358	0.303	0.304	0.221	0.167	-0.0911	-0.0297	-0.194	-0.593	-0.515	-0.297	-0.373	-0.697	0.0227	0.0897	0.119	0.139	0.281	0.288	0.293	0.362	0.519	0.578	0.597	0.608	0.101	0.303	0.317	0.347
Nc1ccn([C@@H]2O[C@H](CO)[C@@H](O)[C@@H]2O)c(=O)n1 [Cytarabine]	-0.00637	0.0194	-0.0299	-0.0808	0.484	0.568	0.585	0.6	-0.0997	-0.0678	-0.108	-0.326	-0.231	0.0413	0.0792	0.023	-0.0521	0.00463	-0.0153	-0.0601	0.688	0.801	0.859	0.89	0.51	0.601	0.632	0.644	0.655	0.771	0.793	0.81
COc1ccc(-c2ccc3c(N4CCOCC4)nc(N4C[C@@H](C)O[C@@H](C)C4)nc3n2)cc1CO	0.119	0.133	0.0721	0.0015	0.602	0.481	0.389	0.407	0.0903	0.0995	0.0433	-0.131	0.104	0.122	0.0472	-0.0784	0.0319	0.069	0.0942	0.161	0.496	0.409	0.361	0.434	0.514	0.598	0.603	0.621	0.475	0.552	0.55	0.529
CS(=O)(=O)N1CCc2c(-c3cnc(N)nc3)nc(N3CCOCC3)nc21	0.149	0.108	-0.0352	-0.0152	0.351	0.362	0.336	0.366	0.14	0.0286	-0.0356	-0.278	0.291	0.165	0.108	0.0361	0.0821	0.0867	0.0957	0.135	0.216	0.214	0.223	0.326	0.395	0.499	0.537	0.543	0.451	0.434	0.439	0.428
Nc1ccccc1NC(=O)c1ccc(CNC(=O)OCc2cccnc2)cc1 [Entinostat (MS-275, SNDX-275)]	0.036	0.00325	0.00221	0.0268	0.833	0.861	0.874	0.887	-0.0286	-0.0282	-0.046	-0.113	0.288	0.217	0.174	0.114	0.053	0.0586	0.0668	0.217	0.855	0.89	0.908	0.928	0.486	0.568	0.585	0.591	0.604	0.62	0.628	0.595
N#Cc1ccc(C(c2ccc(C#N)cc2)n2cncn2)cc1 [Letrozole]	-0.0916	-0.0615	-0.0521	0.00419	-0.0775	-0.0542	-0.0553	-0.0728	-0.194	-0.245	-0.249	-0.307	-0.0878	-0.169	-0.207	-0.242	-0.121	-0.0795	-0.0651	0.00121	-0.131	-0.067	-0.0375	0.0441	0.418	0.498	0.524	0.535	0.319	0.397	0.409	0.401
c1ccc(-c2nn3c(c2-c2ccnc4cc(OCCN5CCOCC5)ccc24)CCC3)nc1	0.0304	0.0254	0.0259	-0.126	0.0168	-0.0245	-0.0928	-0.157	-0.0878	-0.000924	-0.142	-0.487	-0.472	-0.252	-0.3	-0.522	0.0114	0.0692	0.139	0.155	-0.0195	0.0208	0.0497	0.121	0.46	0.581	0.585	0.558	0.237	0.413	0.439	0.459
Cc1ccc(NC(=O)c2cccc(C(C)(C)C#N)c2)cc1Nc1ccc2ncn(C)c(=O)c2c1	0.0487	0.00122	-0.0179	-0.0294	0.157	0.159	0.087	0.137	-0.0415	-0.0437	-0.0355	-0.0473	-0.346	-0.245	-0.279	-0.339	0.00759	0.0624	0.11	0.17	0.173	0.189	0.164	0.263	0.556	0.622	0.643	0.651	0.432	0.547	0.564	0.563
Cn1cc(-c2ccc3nnc(Sc4ccc5ncccc5c4)n3n2)cn1	0.0784	0.0569	-0.0234	-0.0672	0.09	0.0464	-0.0633	-0.0059	0.0128	0.0644	0.0167	-0.227	-0.0367	0.0223	0.00017	-0.0611	0.0469	0.105	0.177	0.212	0.0614	0.085	0.142	0.222	0.61	0.637	0.638	0.635	0.458	0.538	0.561	0.584

— the supplement of paper PMC6897291
